This passage reports growth results from PubChem BioAssay (NCI).

Compounds without any hit were thinned out: in the full panel of roughly 83,000, 20% have a hit.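 Each cell line was grown in a 96-well plate and treated with one concentration of compound for 48 hours. Values below 10 were considered active.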 Activity calls are given as the source filed them.

The test system of this assay is NCI-H522 lung. Description: NCI-60 one-dose screen, 48 h (100 = growth as untreated, 0 = no growth, -100 = all killed). To be noted: 10 µM unless noted.
Take `CCCOc1ccc2nc(NC(=O)OC)[nH]c2c1`: the growth is -32.7% (active).
For `NS(=O)(=O)c1ccc(CN=C2NC(=O)S/C2=C\c2ccc(Br)cc2)cc1`, the growth is 90.8% (inactive).
Then `N=C(N)c1ccc(-c2ccc(-c3ccc4ccccc4c3)s2)s1`, with 15.3% (inactive).
As to `COc1cc2nc(N3CCCC3)nc(Nc3ccccc3)c2cc1OC`, the growth was -53% (active).
On to `C#Cc1cccc(NC(=O)c2ccccc2NC(=O)C=C)c1`, for which the growth is 80.5% [8.25 µM] (inactive).
On to `C#CC(F)(F)[C@]1(O)CC[C@H]2[C@@H]3CCC4=CC(=O)CCC4=C3[C@@H](c3ccc(C(C)=O)cc3)C[C@@]21C`, for which the growth was -73% (active).
As for `Cc1ccc(NC(=O)/C=C/c2ccccc2)c(C(N)=O)c1`, the growth is -8.74% (active).
Under `CCOc1cc2ncc(C#N)c(Nc3ccc(OCc4cccc(F)c4)c(Cl)c3)c2cc1NC(=O)CC1CCSS1` (centres undefined) stands 58.2% (inactive).
Then `CCOC(=O)c1c(C(=O)OCC)c2cc(-c3ccn4c(C(=O)c5ccccc5)c(C(=O)OCC)c(C(=O)OCC)c4c3)ccn2c1C(=O)c1ccccc1`, with 75.6% (inactive); and `NC(=O)c1cc(Br)ccc1NC(=O)/C=C/c1ccccc1`, with -24.9% (active); and `COC(=O)[C@@H]1CCCN1C(=O)[C@@H]1CCCN1C(=O)[C@H](Cc1ccccc1)NC(=S)Nc1cc(C(F)(F)F)cc(C(F)(F)F)c1`, with -11.4% (active).
Then `COc1ccc(-c2cc(=O)c3c(OC)c4ccoc4cc3o2)cc1`, with 82.4% (inactive).
On to `NC(=NCCCC1(c2ccccc2)CCCC1)Nc1ccc(Cl)cc1`, for which the growth is 56.9% (inactive).
As to `COC(=O)c1ccc(Cn2cnc3c(N)ncnc32)cc1`, the growth was 69.6% (inactive).
